# Records with an inconclusive call do not appear. Where a call stands in place of a potency, no number is given. More than one record can exist for a structure, and the calls need not agree. The source made the active and inactive calls. Calls follow the shape of the full dose curve.
# Assay: qHTS assay to identify small molecule agonists of the progesterone receptor (PR) signaling pathway - cell viability counter screen (AID 1346799); also: nearly all actives have a fitted effect of over 45% in size
# Conditions: PR-UAS-bla HEK293T viability, CellTiter-Glo luminescence, 16 h; series mostly up to 92.4 µM
# Description: National Center for Advancing Translational Sciences [NCATS]
# NIH Chemical Genomics Center [NCGC]
# U.S. Environmental Protection Agency [EPA]
# National Institutes of Environmental Health Sciences [NIEHS]
# National Toxicology Program [NTP]
# U.S. Food and Drug Administration [FDA]
# Progesterone receptor (PR), a nuclear hormone receptor, plays an important role in development, metabolic homeostasis and reproduction. It is activated by the steroid hormone progesterone. Endocrine disrupting chemicals (EDCs) and their interactions with steroid hormone receptors like PR causes disruption of normal endocrine function. To identify the compounds that stimulate PR signaling, a PR-UAS-bla GripTite cell line i.e. PR-UAS-bla HEK293T (Invitrogen, Carlsbad, CA, USA) containing a beta-lactamase reporter gene under the control of an UAS response element was used to screen Tox21 10K compound library. The cytotoxicity of the Tox21 compound library against the PR-bla cell line was tested in parallel by measuring the cell viability using CellTiter-Glo assay in the same wells.
# Tox21 Assay Protocol Summary:
# PR-UAS-bla HEK293T cells were dispensed at 3,000 cells/5 uL of assay medium containing 2% charcoal stripped FBS per well into black wall/clear-bottom 1536-well plates using a Multidrop Combi (ThermoFisher Scientific, Waltham, MA) dispenser. After the assay plates were incubated at a 37C and 5% CO2 for 6 hr, 23 nL of compounds dissolved in DMSO, positive controls or DMSO only was transferred to the assay plate by a Pintool station (Kalypsys, San Diego, CA). The plates were incubated at 37C and 5% CO2 for 16 hr. Then 1 uL of LiveBLAzer B/G FRET substrate was added using a Flying Reagent Dispenser (FRD, Aurora Discovery, San Diego, CA), the plates were incubated at room temperature for 2 hours, and fluorescence intensity was measured by an Envision plate reader (PerkinElmer, Shelton, CT). For cell viability readout that measures cytotoxicity, 4 uL/well of CellTiter-Glo reagent was added into the assay plates using a FRD. After 30 min incubation at room temperature, the luminescence intensity in the plates was measured using a ViewLux (PerkinElmer) plate reader.
# Potency is read from the fitted curve at half-maximal effect.
row,SMILES,Potency
1,CCN(CC)c1ccccc1,inactive
2,OCCN(CCO)CCO,inactive
3,CCCN(CCC)c1c([N+](=O)[O-])cc(C(F)(F)F)cc1[N+](=O)[O-],inactive
4,O=C1CCCN1,inactive
5,CC(C)(C)OOC(=O)c1ccccc1,inactive
6,C1CC2OC2CC1C1CO1 (stereo not given),inactive
7,O=c1ccc(=O)[nH][nH]1,inactive
8,c1ccc2c(c1)oc1ccccc12,inactive
9,C1CN2CCN1CC2,inactive
10,COC(=O)c1ccccc1C(=O)OC,inactive
11,BrCCBr,inactive
12,Nc1ccc(Oc2ccc(N)cc2)cc1,inactive
13,c1ccc(-c2ccccc2)cc1,inactive
14,CN(C)N=O,inactive
15,C#CCN(C)[C@H](C)Cc1ccccc1,inactive
16,CCNc1nc(NC(C)(C)C)nc(SC)n1,inactive
17,CCN(CC)CCO,inactive
18,O=NN1CCCCCCC1,inactive
19,CN(N=O)c1ccccc1,inactive
20,Cc1ccc([N+](=O)[O-])cc1C,inactive

row,SMILES,Potency
1,CNC(=O)Oc1ccccc1OC(C)C,inactive
2,COC(=O)NC(=S)Nc1ccccc1NC(=S)NC(=O)OC,inactive
3,Cc1cc(-c2cc(C)c(N)c(C)c2)cc(C)c1N,inactive
4,c1cc2c3c(cccc3c1)CC2,inactive
5,CCC12COCN1COC2,inactive
6,CC(NC(C)(C)C)C(=O)c1cccc(Cl)c1 (stereo not given),inactive
7,CCCN(CCC)N=O,inactive
8,O=[N+]([O-])c1ccccc1,inactive
9,c1ccc(OP(Oc2ccccc2)Oc2ccccc2)cc1,inactive
10,CN1C(=O)CN=C(c2ccccc2)c2cc(Cl)ccc21,27.7 µM (active) and inactive
11,Nc1ccccc1C(=O)O,inactive
12,CCOP(OCC)OCC,inactive
13,CC(C)(C)OOC(C)(C)C,inactive
14,CCCCCCCCCl,inactive
15,C#CC(C)(C)NC(=O)c1cc(Cl)cc(Cl)c1,inactive
16,CN=C=S,inactive
17,COC(=O)c1ccccc1N,inactive
18,CCOP(=S)(OCC)Oc1cnc2ccccc2n1,inactive
19,O=c1n(Cl)c(=O)n(Cl)c(=O)n1Cl,inactive
20,CN(C)CCO,inactive

# Reference: PubChem BioAssay (Tox21)
